Measurements published in PMC13423814.

Molecular target: ACTR2 (UniProt P61160)
Conditions: DSSO, in cells

TCP1, P17987, sequence (P17987 whole entry): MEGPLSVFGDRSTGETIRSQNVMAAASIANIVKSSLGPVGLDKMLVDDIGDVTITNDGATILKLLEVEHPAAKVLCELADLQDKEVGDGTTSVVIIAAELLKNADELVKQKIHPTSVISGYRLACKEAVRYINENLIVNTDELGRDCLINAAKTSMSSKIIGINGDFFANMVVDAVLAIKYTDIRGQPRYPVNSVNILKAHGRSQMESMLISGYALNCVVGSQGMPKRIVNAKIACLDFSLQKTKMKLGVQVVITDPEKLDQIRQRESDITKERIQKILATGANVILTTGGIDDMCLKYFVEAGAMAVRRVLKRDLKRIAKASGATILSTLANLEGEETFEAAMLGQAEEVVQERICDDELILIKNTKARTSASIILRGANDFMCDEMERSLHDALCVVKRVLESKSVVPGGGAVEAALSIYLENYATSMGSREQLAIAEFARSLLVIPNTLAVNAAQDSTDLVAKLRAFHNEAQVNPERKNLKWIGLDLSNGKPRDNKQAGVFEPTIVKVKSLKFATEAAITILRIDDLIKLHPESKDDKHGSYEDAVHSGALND
HSPA8, P11142, sequence (P11142 whole entry): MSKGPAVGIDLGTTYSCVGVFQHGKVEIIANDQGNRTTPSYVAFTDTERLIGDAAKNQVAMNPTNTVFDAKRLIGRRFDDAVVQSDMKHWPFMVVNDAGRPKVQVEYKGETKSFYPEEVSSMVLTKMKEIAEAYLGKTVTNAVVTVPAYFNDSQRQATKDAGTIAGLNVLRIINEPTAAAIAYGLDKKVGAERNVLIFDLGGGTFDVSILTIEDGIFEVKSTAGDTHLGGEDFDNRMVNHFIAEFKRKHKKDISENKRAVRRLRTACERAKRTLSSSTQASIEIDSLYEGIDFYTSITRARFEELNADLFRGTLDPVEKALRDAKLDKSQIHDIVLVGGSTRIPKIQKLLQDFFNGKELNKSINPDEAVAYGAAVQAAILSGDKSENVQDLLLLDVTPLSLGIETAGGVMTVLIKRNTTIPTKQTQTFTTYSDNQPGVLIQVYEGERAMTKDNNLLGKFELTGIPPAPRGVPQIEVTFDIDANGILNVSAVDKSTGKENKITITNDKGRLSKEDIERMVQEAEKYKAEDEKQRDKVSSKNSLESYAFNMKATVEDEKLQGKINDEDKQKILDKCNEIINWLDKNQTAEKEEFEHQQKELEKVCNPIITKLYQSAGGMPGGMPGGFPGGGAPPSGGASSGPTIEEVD
GOT2, P00505, sequence (P00505 whole entry): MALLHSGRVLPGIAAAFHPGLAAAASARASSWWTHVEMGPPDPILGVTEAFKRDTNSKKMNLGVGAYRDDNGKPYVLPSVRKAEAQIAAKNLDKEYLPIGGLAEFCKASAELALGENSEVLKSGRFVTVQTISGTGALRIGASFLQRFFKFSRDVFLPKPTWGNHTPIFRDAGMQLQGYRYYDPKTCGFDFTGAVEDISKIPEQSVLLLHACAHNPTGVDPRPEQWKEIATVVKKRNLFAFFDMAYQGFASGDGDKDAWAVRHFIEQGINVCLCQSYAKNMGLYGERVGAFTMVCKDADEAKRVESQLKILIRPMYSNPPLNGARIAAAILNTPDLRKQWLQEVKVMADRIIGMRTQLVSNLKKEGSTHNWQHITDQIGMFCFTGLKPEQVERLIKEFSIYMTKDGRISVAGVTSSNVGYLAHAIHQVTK
PDCD5, O14737, sequence (O14737 whole entry): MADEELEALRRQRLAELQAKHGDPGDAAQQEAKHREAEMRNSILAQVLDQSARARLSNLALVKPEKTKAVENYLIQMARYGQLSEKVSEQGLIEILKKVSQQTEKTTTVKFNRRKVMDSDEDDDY
S100A10, P60903, sequence (P60903 whole entry): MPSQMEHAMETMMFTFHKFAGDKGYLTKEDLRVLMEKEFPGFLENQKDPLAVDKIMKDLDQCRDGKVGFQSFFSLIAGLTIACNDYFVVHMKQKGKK
FDXR, P22570, sequence (P22570 whole entry): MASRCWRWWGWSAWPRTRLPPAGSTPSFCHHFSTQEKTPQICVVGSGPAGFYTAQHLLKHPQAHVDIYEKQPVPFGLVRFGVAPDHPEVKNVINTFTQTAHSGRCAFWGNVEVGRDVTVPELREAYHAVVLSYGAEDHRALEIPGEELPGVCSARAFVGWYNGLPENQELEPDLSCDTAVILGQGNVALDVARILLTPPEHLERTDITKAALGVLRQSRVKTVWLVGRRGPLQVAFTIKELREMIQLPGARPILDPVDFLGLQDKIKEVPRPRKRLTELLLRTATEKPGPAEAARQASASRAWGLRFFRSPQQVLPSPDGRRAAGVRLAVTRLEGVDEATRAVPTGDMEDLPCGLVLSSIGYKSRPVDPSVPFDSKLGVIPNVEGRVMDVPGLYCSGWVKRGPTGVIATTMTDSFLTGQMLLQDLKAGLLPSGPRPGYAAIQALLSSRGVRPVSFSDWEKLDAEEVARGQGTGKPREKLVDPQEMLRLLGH
CCT3, P49368, sequence (P49368 whole entry): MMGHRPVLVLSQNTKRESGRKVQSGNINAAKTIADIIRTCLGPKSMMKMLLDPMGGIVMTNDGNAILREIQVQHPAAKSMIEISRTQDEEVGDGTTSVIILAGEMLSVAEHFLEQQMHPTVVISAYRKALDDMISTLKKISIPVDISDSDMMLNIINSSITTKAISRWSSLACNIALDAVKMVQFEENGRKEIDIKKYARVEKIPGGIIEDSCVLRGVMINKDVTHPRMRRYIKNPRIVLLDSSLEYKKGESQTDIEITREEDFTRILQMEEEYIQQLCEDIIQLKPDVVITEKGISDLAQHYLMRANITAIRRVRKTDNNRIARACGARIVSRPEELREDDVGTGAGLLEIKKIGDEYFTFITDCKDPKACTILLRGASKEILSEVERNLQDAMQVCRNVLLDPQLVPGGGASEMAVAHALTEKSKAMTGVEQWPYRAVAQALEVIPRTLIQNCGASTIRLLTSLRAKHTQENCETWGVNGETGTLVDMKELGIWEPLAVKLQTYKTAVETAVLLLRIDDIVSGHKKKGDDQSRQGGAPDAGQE
YWHAE, P62258, sequence (P62258 whole entry): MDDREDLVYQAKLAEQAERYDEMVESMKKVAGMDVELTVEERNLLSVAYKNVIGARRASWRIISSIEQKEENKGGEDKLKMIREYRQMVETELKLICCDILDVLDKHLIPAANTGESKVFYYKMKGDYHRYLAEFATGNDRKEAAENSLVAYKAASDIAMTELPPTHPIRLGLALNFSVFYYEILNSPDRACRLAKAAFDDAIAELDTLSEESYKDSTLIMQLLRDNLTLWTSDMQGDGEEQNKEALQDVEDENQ

Substance | cross-linked residues
ARPC3, O15145 | K61 - K46
ARPC1B, O15143 | K307 - K253
GMFB, P60983 | K110 - K368

Molecular target: AHNAK2 (UniProt Q8IVF2)
Conditions: DSSO, in cells

Substance | cross-linked residues
YWHAE, P62258 | K69 - K312
HSPA8, P11142 | K601 - K1932
S100A10, P60903 | K57 - K2639

Molecular target: C1QBP (UniProt Q07021)
Conditions: DSSO, in cells

C1QBP, sequence (Q07021 whole entry): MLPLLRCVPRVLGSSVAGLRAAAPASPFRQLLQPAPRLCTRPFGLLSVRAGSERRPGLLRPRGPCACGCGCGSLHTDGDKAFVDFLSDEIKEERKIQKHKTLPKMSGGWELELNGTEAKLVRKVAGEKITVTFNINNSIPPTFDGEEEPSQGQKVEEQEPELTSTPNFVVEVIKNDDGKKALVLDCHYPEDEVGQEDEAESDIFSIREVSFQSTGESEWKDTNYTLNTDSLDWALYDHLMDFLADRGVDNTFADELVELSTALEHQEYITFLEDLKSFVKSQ

Substance | cross-linked residues
FDXR, P22570 | K287 - K123
GOT2, P00505 | K90 - K123
MDH2, P40926 | K239 - K123

Molecular target: CCT4 (UniProt P50991)
Sequence (P50991 whole entry): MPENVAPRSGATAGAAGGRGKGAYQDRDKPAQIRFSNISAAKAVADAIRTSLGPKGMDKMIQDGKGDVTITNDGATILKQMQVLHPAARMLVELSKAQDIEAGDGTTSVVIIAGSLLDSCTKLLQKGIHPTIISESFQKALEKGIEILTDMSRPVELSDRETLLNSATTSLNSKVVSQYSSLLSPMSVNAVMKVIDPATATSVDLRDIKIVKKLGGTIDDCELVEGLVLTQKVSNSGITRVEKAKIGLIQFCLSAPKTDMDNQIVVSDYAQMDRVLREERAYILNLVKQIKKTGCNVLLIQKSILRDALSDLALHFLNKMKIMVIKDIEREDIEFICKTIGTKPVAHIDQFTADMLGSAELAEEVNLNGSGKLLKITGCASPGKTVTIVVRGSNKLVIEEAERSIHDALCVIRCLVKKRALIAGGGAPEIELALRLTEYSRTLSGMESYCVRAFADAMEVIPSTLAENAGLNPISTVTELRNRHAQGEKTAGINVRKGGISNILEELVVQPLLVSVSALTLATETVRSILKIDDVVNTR
Conditions: DSSO, in cells

Substance | cross-linked residues
TCP1, P17987 | K126 - K55
PDCD5, O14737 | K110 - K395
CCT3, P49368 | K529 - K65
